# Screening results (PubChem BioAssay)
# The sample as a whole holds a higher share of hits than the screen did.
# Cycloheximide cs = affects cycloheximide protein synthesis inhibition readout, counter-screen. cell reporter, cycloheximide protein synthesis inhibition counterscreen. max response, %. 300,000 compounds, 12% hits; in the data active = max response mostly above about 13%, no sharp cut-off; inactive = mostly below about 14%; also: read at 38.3 µM for the half of the compounds with a filed dose
# AMA1-RON2 inh = inhibitors of Plasmodium falciparum AMA1-RON2 interaction. 360,000 compounds, 0.2% hits. AlphaScreen AMA1-biotinylated RON2 peptide binding. Potency, µM (top dose mostly 58.2 µM), usual class: inhibitors; active = well fitted inhibition curve with a large enough effect; inconclusive = small, poorly fitted or top-dose-only effect; inactive = no such curve, though single readings can be large or run the other way; also: nearly all actives have a fitted effect of over 45% in size
#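 AMA1 (3D7) with his tag at 25 nM final met compounds first, then biotinylated RON2 peptide at 25 nM; detection used donor plus acceptor beads, 10 µg/mL apiece, read by AlphaScreen after 30 min at room temperature.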
# Marburg entry inh = blocks Marburg virus binding to or entry into cells | Marburg virus pseudotyped entry inhibition, cell reporter | AID 540276 | 300,000 compounds, 1.8% hits | Potency, µM (highest dose often 37.8 µM), actives largely listed as inhibitors; calls by dose curve; tested in HEK293 cells
# Shiga toxin inh = inhibitors of Shiga toxin in Vero cells; Vero cells, Shiga toxin protein synthesis inhibition reporter; inhibition, % at 38.7 µM; 290,000 compounds, 9.2% hits; AID 2315; in the data active = inhibition mostly above about 28%, no sharp cut-off; inactive = mostly below about 43%
# LASV entry inh = blocks Lassa virus binding to or entry into cells; Lassa virus pseudotype entry inhibition, cell reporter; Potency, µM (highest dose often 37.9 µM), actives largely listed as inhibitors; 300,000 compounds, 1.2% hits; calls by dose curve; tested in HEK293 cells; also: nearly all actives have a fitted effect of over 50% in size
# A number is an active result; n = inactive; u = inconclusive; x = no result shown.
SMILES,Cycloheximide cs,AMA1-RON2 inh,Marburg entry inh,Shiga toxin inh,LASV entry inh
CCOc1cc(N2CCOCC2)c(OCC)cc1NC(=O)CN1C(=O)NC2(CCCCC2)C1=O,x,n,u,x,n
O=S(=O)(Nc1ccc(-c2cn3ccccc3n2)cc1)c1ccccc1,28,n,x,87,x
Cn1cc(Cl)c(C(=O)OCC(=O)Nc2cccc(Cl)c2)n1,n,n,n,n,u
O=C(NC(=S)NNC(=O)c1cccs1)c1ccccc1,11.5,n,x,n,x
CCc1nc2ccc(C(=O)N3CCN(CC)CC3)cc2nc1CC,n,n,x,n,x
O=C(NNC(=O)c1cccs1)c1ccc(F)cc1,21.7,n,n,49.9,n
Cc1ccc(-c2[nH]n3c(=O)c4c(nc3c2C)CCCC4)cc1,n,n,n,n,n
CCCCn1c(/N=C/c2c[nH]c3ccccc23)nc2ccccc21,n,n,n,n,u
O=C(Nc1cccc(-c2cn3cccnc3n2)c1)c1ccco1,24.2,n,n,n,n
COc1cc2c(cc1OC)CN(C(=O)C(CCSC)NS(=O)(=O)c1ccc(C)cc1)CC2 (centres undefined),n,n,n,n,n
COc1cccc(NC(=O)CSc2nc3ccccc3nc2N2CCCC2)c1,37,n,x,57,x
Cc1ccc(S(=O)(=O)N(C)/N=C/c2ccc(N(C)C)cc2)cc1,57,25µM,n,70,n
O=c1[nH]c2ccccc2nc1/C=C(\O)C1CC1,n,n,n,n,u
CC(Cc1cccs1)NC(=O)Nc1ccc([N+](=O)[O-])cc1 (centres undefined),29.9,n,x,73.4,x
CS(=O)(=O)Nc1ccc2c(c1)ncn2CCc1ccccc1,n,n,x,n,x
COc1cc(O)c2c(=O)c(O)c(-c3ccc(O)c(O)c3)oc2c1,n,x,x,n,x
CCc1ccc2ncc3c(-c4ccc(C)cc4)nn(CC(=O)Nc4ccc(C)cc4)c3c2c1,x,x,x,x,n
CCn1c(COc2cccc(OC)c2)nnc1SCC(=O)NC1CCCC1,36,n,n,n,n
CCOC(=O)Cc1ccc(NC(=O)N2CCOc3ccc(C)cc32)cc1,x,x,x,x,n
CCOc1ccc2oc(C(=O)OCC(=O)NC3CCCC3)c(C)c2c1,x,n,x,x,x
Nc1ccc(C(=O)OCC(=O)Nc2ccc3c(c2)OCO3)cc1[N+](=O)[O-],20,n,u,n,n
Cc1ccc(S(=O)(=O)N(C)C)cc1NC(=O)CSc1nc2ncc(Cl)cc2[nH]1,x,n,n,x,n
COc1ccc(NS(=O)(=O)c2ccc3nc(COc4ccc5ccccc5c4)[nH]c3c2)cc1,n,n,u,n,u
O=C(Nc1cccc(Cl)c1)c1ccc2c(=O)n3c(nc2c1)CCCCC3,41,n,u,102,u
N#C/C(=N/O)c1nc(-c2ccccc2)cs1,x,x,n,x,x
SMILES,Cycloheximide cs,AMA1-RON2 inh,Marburg entry inh,Shiga toxin inh,LASV entry inh
O=C(Nc1cccc(Cl)c1)C1=Cc2cc(Cl)ccc2OC1,n,n,n,n,n
CC1CCN(C(=O)C(C)c2ccc([N+](=O)[O-])cc2)CC1 (centres undefined),n,n,n,n,n
Cc1ccc(-c2nnc(SCC(=O)NC3CCS(=O)(=O)C3)nc2-c2ccc(C)cc2)cc1 (centres undefined),n,n,n,n,n
O=C1CCCCc2cc(O)c(O)cc21,x,n,x,x,x
COc1cc(/C=C2\CCc3ccccc3C2=O)cc(OC)c1OC,18,n,u,32,u
Clc1ccc(-n2ncc3c(NCCN4CCOCC4)ncnc32)cc1,43,n,n,121,u
CN1CC[C@@]2(CCN3CCc4c(oc5ccccc45)[C@@H]3C2)N(C)C1=O,x,x,n,x,x
COc1ccccc1/C=C/C=N/NC(=O)c1ccco1,31.6,n,n,78.3,n
N#Cc1ccc(CSc2nnc(NC(=O)C3CC(=O)N(c4ccc5c(c4)OCCO5)C3)s2)cc1 (centres undefined),11,n,n,n,n
CC(C)c1ccc(NC(=O)c2cccc(Br)c2)cc1,36.2,n,x,118.7,x
O=C(NCC1CCCO1)c1cccc(Oc2c(Cl)cccc2[N+](=O)[O-])c1 (centres undefined),n,n,n,n,n
Cc1ccc(S(=O)(=O)NCc2ccc(C(=O)NCCN(Cc3ccccc3)C(C)C)cc2)cc1,n,n,11µM,n,n
Cc1ccc(C(CC(=O)N2CCCC2)c2ccccc2)c(O)c1 (centres undefined),n,n,x,n,x
Cc1ccc(SCC(=O)NCCC2=CCCCC2)cc1,37.6,n,u,38.2,n
CS(=O)(=O)N1CCc2cc(-c3csc(NC(=O)Cc4cccs4)n3)ccc21,n,n,u,n,13µM
COc1ccc(NC(=O)CN2CCCC2c2cccs2)cc1S(=O)(=O)N1CCCCC1 (centres undefined),x,n,x,x,x
CCOc1ccc(-c2nnc(NC(=O)CCCOc3cccc(C)c3)o2)cc1,26,n,u,70,u
CCCCNC(=O)c1cnc2n(c1=O)CCS2,n,n,n,n,n
CC(CC(=O)Nc1nnc(C(C)(C)C)s1)c1ccccc1 (centres undefined),n,n,x,n,x
CCOC(=O)COc1ccccc1/C=C\[N+](=O)[O-],n,n,16µM,n,13µM
CCc1nc2ccc(C(=O)Nc3ccc4c(c3)OCO4)cc2nc1CC,27.1,n,n,n,n
Cc1cccc(N(C)c2nc3ccccc3c3nnc(C)n23)c1,x,x,x,x,n
CC1CCCC(C)N1C(=O)CSc1nc2ccccc2s1 (centres undefined),35,n,n,126,u
Cc1cc(C(=O)Nc2ccc3c(c2)OCCO3)ccc1[N+](=O)[O-],27,n,x,x,x
Cc1ccc(S(=O)(=O)N2CCN(c3nc(CN4CCCC4)nc4sc(C)c(C)c34)CC2)cc1,x,n,x,x,x
SMILES,Cycloheximide cs,AMA1-RON2 inh,Marburg entry inh,Shiga toxin inh,LASV entry inh
COc1cc2c(cc1NC(=O)COC(=O)C1CC(=O)N(Cc3ccco3)C1)oc1ccccc12 (centres undefined),23,n,n,n,n
CC(=O)N1CCc2cc(S(=O)(=O)CCC(=O)Nc3ccc4c(c3)OCCO4)ccc21,12,n,n,n,n
CCc1ccc(/C=C(/C#N)c2nc(-c3ccc(C)cc3)cs2)cc1,x,x,n,x,n
Cc1cc(C)nc(N/N=C/C=C/c2ccccc2)n1,29.3,n,n,56.7,n
Oc1ccc(/C=N/Nc2nccnc2Cl)cc1,20.9,n,u,n,u
O=C(Nc1ccc(CSc2ccccc2)cc1)c1ccccc1,n,n,n,n,n
COc1ccc(/C=C2\SC(=O)N(CCc3nnc(N)s3)C2=O)cc1,53,n,x,104,x
COC(=O)[C@@H](Cc1c[nH]c2ccccc12)NC(=O)C1CCCN(S(=O)(=O)c2ccc(C)cc2)C1 (some centres undefined),n,n,x,n,x
Cc1ccccc1C(=O)Nc1nc(-c2cccnc2)cs1,19.5,n,x,n,x
Oc1oc(-c2ccco2)nc1C=Nc1ccccc1,19.4,n,n,98.6,n
CC(=O)Nc1ccc(C2=NN(Cc3nnc(-c4ccccc4)o3)C(=O)SC2)cc1,n,n,n,16,u
COc1cc(-c2noc(-c3ccc(N4CCN(C)CC4)c([N+](=O)[O-])c3)n2)cc(OC)c1OC,x,x,n,x,n
